High-throughput results (PubChem BioAssay)
Only a selection was taken, and hits are over-represented in it overall.
Giardia FBPA inh – qHTS Assay for Inhibitors of Fructose-1,6-bisphosphate Aldolase from Giardia Lamblia. A8B2U2. purified Giardia FBPA. Potency, µM (doses to about 59.6 µM), usual class: inhibitors. hit rate 0.71% among 290,000. AID 2451, 2010; further: nearly all actives have a fitted effect of over 55% in size
Target sequence (A8B2U2 whole entry, looked up): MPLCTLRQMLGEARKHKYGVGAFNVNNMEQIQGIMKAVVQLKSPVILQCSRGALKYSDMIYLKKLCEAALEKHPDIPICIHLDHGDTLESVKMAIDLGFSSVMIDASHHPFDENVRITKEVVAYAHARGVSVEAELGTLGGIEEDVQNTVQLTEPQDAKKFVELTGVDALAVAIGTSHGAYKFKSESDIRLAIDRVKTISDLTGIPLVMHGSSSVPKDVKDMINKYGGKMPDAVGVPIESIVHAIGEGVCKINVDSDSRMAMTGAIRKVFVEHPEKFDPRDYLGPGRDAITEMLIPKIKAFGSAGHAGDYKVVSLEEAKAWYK
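Giardia FBPA (40 nM reagent) was preincubated 10 min at RT with compound (up to 57.5 uM final), then substrate plus GAPDH/TPI/NAD/arsenate coupling system with diaphorase/resazurin was added; resorufin fluorescence (525/598 nm) was read after 20 min.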
LmPK inh – qHTS Assay for Inhibitors of Leishmania Mexicana Pyruvate Kinase (LmPK) | Q27686 | purified LmPK, Kinase-Glo ATP luminescence, 1 h | Potency, µM (series often up to 57.5 µM), most hits filed as inhibitors | hit rate 0.37% among 290,000
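Purified LmPK (0.1 nM) with 0.5 mM PEP and 0.1 mM ADP in imidazole buffer pH 7.2 with MgCl2/KCl, 1 h at room temperature. ATP formed was read by luciferase luminescence and normalized to no-enzyme and uninhibited controls.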
Sm TGR block – qHTS Assay for the Inhibitors of Schistosoma Mansoni Peroxiredoxins | Schistosoma mansoni thioredoxin glutathione reductase (TGR), Q962Y6 | purified TGR, DTNB reduction, TNB absorbance 405 nm | Potency, µM (titrated, usually from 114 µM), most hits filed as inhibitors | hit rate 3% among 360,000 | AID 485364, 2010; further: nearly all actives have a fitted effect of over 60% in size
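TGR 20 nM + NADPH 100 uM (dispensed conc.), cpd preinc 15 min RT; start with NADPH (500 uM addition) then DTNB (15 mM addition). Kinetic TNB absorbance, 405 nm filter. Four-parameter Hill fit across titration.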
Cycloheximide cs – Cycloheximide Counterscreen for Small Molecule Inhibitors of Shiga Toxin. cell reporter, cycloheximide protein synthesis inhibition counterscreen. max response, %. hit rate 12% among 300,000. AID 2314, 2010; in the data active means max response mostly above about 13%, no sharp cut-off; inactive means mostly below about 14%; further: read at 38.3 µM for the half of the compounds with a filed dose
Shiga inhibitor – A qHTS for Small Molecule Inhibitors of Shiga Toxin; Vero cells, Shiga toxin protein synthesis inhibition reporter; inhibition, % at 38.7 µM; hit rate 9.2% among 290,000; in the data active means inhibition mostly above about 28%, no sharp cut-off; inactive means mostly below about 43%
Tb PYK inh – qHTS of Trypanosoma Brucei Inhibitors; pyruvate kinase (Trypanosoma brucei), Q57TT1; TbPYK enzyme, Kinase-Glo Plus ATP luminescence, 45 min; Potency, µM (series often up to 76.8 µM), actives largely listed as inhibitors; hit rate 0.12% among 410,000; AID 624173, 2012; further: nearly all actives have a fitted effect of over 50% in size
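Screened from lowest to highest concentration, compounds were pinned into TbPYK/substrate mixtures, and ADP (130 uM final) was added. Plates sat at room temperature for 45 min prior to Kinase-Glo Plus detection by luminescence.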
A number is an active result; - = inactive; ? = inconclusive; . = no result given. Unless noted, the call rests on the fitted dose curve; in most records, active means well fitted curve in the direction sought with a large enough effect; inconclusive means small, poorly fitted or top-dose-only effect, or another doubt; inactive means no such curve, though single readings can be large; an effect the other way counts as inactive or inconclusive.

SMILES	Giardia FBPA inh	LmPK inh	Sm TGR block	Cycloheximide cs	Shiga inhibitor	Tb PYK inh
O=C(Nc1c(Br)cc2c(c1Br)Cc1ccccc1-2)C(Cl)Cl	.	.	.	.	.	-
Cc1ccc(C(=O)c2ccccc2C(=O)OCC(=O)Nc2cccc([N+](=O)[O-])c2)cc1	-	-	-	-	-	-
COc1cc2cc(CN(Cc3nnnn3Cc3ccco3)C3CCCCC3)c(=O)[nH]c2cc1OC	10µM	-	13µM	-	-	-
COc1ccc2c(c1)O[C@@H](c1ccc3c(c1)OCO3)[C@H](OC(=O)Nc1cc(OC)c(OC)c(OC)c1)C2=O	-	-	-	14.5	36.5	.
O=C(O)COn1c(-c2ccc(Cl)cc2)nc2ccc(Cl)cc21	?	-	.	-	87	-
N#C/C(=C\c1cn(Cc2ccccc2)c2ccccc12)C(=O)NCc1ccco1	-	-	-	28.9	-	-
COc1cccc(Nc2nc(-c3sc(C)nc3C)cs2)c1	-	-	-	42	62	-
COc1ccc(-c2csc(NC(=O)Nc3ccccc3)n2)cc1	-	-	-	-	-	-
Cc1ccc(NC(=O)c2sc3ccccc3c2Cl)nc1	-	-	-	43	65	-
CCN(CCO)c1nc(SC)nc2c1sc1nc(-c3ccco3)c3c(c12)CCC3	-	-	3.5µM	-	-	-
O=C(Nc1cccc2cccnc12)OC(Cl)(Cl)Cl	.	.	.	21.5	-	.
N#Cc1ccccc1NC(=O)C(=O)NCC(c1cccnc1)N1CCc2ccccc21 (stereo not drawn)	.	.	-	.	.	-
COc1ccccc1/C=c1\sc2nc(-c3ccccc3OC)nn2c1=O	-	-	-	-	-	-
CCOc1ccc(N2C(=O)/C(=C/c3ccco3)N(C)C2=S)cc1	-	-	50.1µM	-	-	-
Cc1ccc(-c2ccnc(-c3ccc(O)cc3)n2)cc1	-	-	-	31.5	80.1	-
Cn1c(=O)c2c(SCC(=O)N3CCc4ccccc43)nc(-c3ccccc3Cl)nc2n(C)c1=O	.	.	-	.	.	-
COc1ccc(-c2nn(-c3ccccc3)cc2C=O)cc1[N+](=O)[O-]	-	-	-	-	-	-
COCCC(=O)N1CCC(C(=O)Nc2ccc(Oc3ccccc3)nc2)CC1	-	-	-	63	66	-
O=S(=O)(O)c1cccc2cccnc12	.	.	.	-	-	.
Cc1ccc(N=Nc2c(N)n[nH]c2N)cc1	-	-	-	41	49	-
O=C(CCC(=O)c1cccs1)Nc1ccccc1F	-	-	-	16.5	-	-
CNS(=O)(=O)c1cccc(C(=O)OCC(=O)Nc2ccc(-c3nc4ccc(C)cc4s3)cc2)c1	-	-	.	44.5	93.7	-
CC1CCC(NC(=O)c2ccc3c(c2)N(Cc2cccc(Cl)c2)C(=O)c2ccccc2S3=O)CC1 (stereo not drawn)	.	.	-	.	.	-
COC(c1ccccc1)c1nnc(CCC(=O)NCCC(C)C)o1 (stereo not drawn)	-	-	-	-	-	-
N/C(=N\OC(=O)c1ccccc1F)c1ccc([N+](=O)[O-])cc1	-	-	-	30.0	-	-
SMILES	Giardia FBPA inh	LmPK inh	Sm TGR block	Cycloheximide cs	Shiga inhibitor	Tb PYK inh
Clc1nssc1=Nc1nncs1	.	.	50µM	.	.	5µM
CCOc1ccc(Br)cc1CNCCN1CCOCC1	-	-	-	-	-	-
C1=C(CCNc2ncnc3c2[nH]c2ccccc23)CCCC1	-	-	-	26	116	-
COc1cc2c(cc1OC)CN(C(=O)Cc1ccccc1)CC2	-	-	-	-	-	-
CC(C)(C)c1ccc(COc2ccsc2C(=O)O)cc1	-	-	-	21	35	-
N#C[C@@H]1[C@@H]2C(=O)N(c3ccc4c(c3)OCCO4)C(=O)[C@@H]2C2c3ccccc3C=CN21 (stereo partly drawn)	?	-	?	-	29.7	.
CCOC(=O)[C@]12CCC=C1N(Cc1ccc3c(c1)OCO3)C(=O)[C@H](CC(=O)NCc1cccc(C(F)(F)F)c1)C2	.	.	.	.	.	-
Nc1c2c(=O)oc(-c3ccccc3)cc2nn1-c1ccccc1	-	-	-	38	115	-
Cc1ccc(C(=O)NNC(=O)c2cc(OCC(F)(F)F)ccc2OCC(F)(F)F)cc1	-	-	-	-	-	-
c1ccc(C2=NNC(c3ccco3)=Nc3ccccc32)cc1	-	-	.	17	-	-
Cc1c(-c2ccc(O)cc2)nn(-c2ccc(O)cc2)c1-c1ccc(OCCN2CCCCC2)cc1	-	.	.	.	.	.
O=C(Cn1c(=O)ccc2cc(S(=O)(=O)N3CCCC3)ccc21)Nc1ccc(Cl)cc1	.	.	-	.	.	-
CN(C)C(=O)c1ccc(-c2nccc(N(C)Cc3ccco3)n2)cc1	-	.	.	.	.	.
Cc1nn(-c2ccccc2)c(Cl)c1C(=O)Nc1ccc(N2CCOCC2)cc1	-	-	-	-	-	-
CCOC(=O)c1ccc(NC(=O)CC2OCCN(CC)C2=O)cc1 (stereo not drawn)	-	-	25.1µM	-	-	-
Cc1cc(C)n2c(Br)c(CSc3nc4ccccc4s3)nc2n1	-	-	-	33.9	-	-
C/C(Cn1nc([N+](=O)[O-])cc1C)=N\NC(=O)c1ccc(O)cc1O	-	-	-	30.3	-	-
CSc1ccc(CCNC(=O)CN2C(=O)COc3ccc(S(=O)(=O)N4CCCC4)cc32)cc1	.	.	-	.	.	-
CCNc1nc(-c2ccc(OC(F)F)cc2)c(C)s1	-	-	-	41	124	-
Cc1nnc(SC(C)C(=O)NC2CCCCC2)[nH]c1=O (stereo not drawn)	.	.	.	.	.	-
CN(C)S(=O)(=O)c1cccc(NC(=S)Nc2ccc(Cl)cc2Cl)c1	-	-	8.9µM	-	-	-
Nc1nc(CN2CCN(Cc3ccccc3)CC2)nc(Nc2ccccc2)n1	-	-	?	-	-	-
CC(=O)Nc1cccc(/C(C)=N/NC(=O)c2ccc3c(c2)OCO3)c1	-	-	-	25.7	-	-
O=C(CSc1nnc(-c2cccnc2)n1Cc1ccco1)c1ccccc1	-	-	-	-	-	-
COc1ccccc1-c1cc(C(=O)Nc2cccnc2)no1	-	-	-	25.2	48.5	-
SMILES	Giardia FBPA inh	LmPK inh	Sm TGR block	Cycloheximide cs	Shiga inhibitor	Tb PYK inh
CC1C(=O)Nc2ccc(S(=O)(=O)NCc3ccc(N(C)C)cc3)cc2NC1=O (stereo not drawn)	.	.	-	.	.	-
O=C(Cn1cc(C(F)(F)F)cc(Cl)c1=O)Nc1cccc(S(=O)(=O)N2CCCCC2)c1	.	.	-	.	.	-
Cc1ccc(NC(=S)NC(=O)/C=C/c2ccco2)c(O)c1	-	-	17.8µM	59.9	-	-
Cc1ccc(Cl)cc1-n1c(=O)c2sc3ccccc3c2n(CC(=O)NC2CCCC2)c1=O	.	.	-	.	.	-
COc1ccc(-c2coc3c(C(=O)N4CCN(C)CC4)cccc23)c(C)c1	.	.	.	.	.	-
CCOC(=O)[C@@](C)(N)Cc1ccc(O)c(O)c1	.	.	.	.	.	-
Cc1ccc(C)c(N2CCN(C(=O)c3ccc(Cl)c(NC4=NC5CS(=O)(=O)CC5S4)c3)CC2)c1 (stereo not drawn)	.	-	-	-	-	-
CC(C)C(NC(=O)c1c(F)cccc1F)C(=O)NCc1ccc(S(=O)(=O)N2CCOCC2)cc1 (stereo not drawn)	.	.	-	.	.	-
COCCN(C(=O)C1CC1)c1nnc(-c2cccc(C)c2)s1	-	-	-	15	-	-
